Results filed as inconclusive are left out. Calls of active or inactive are those of the source. Unless noted, calls follow the shape of the full dose curve.
Key:
[1] = Cell Viability - BJ (AID 421); conditions: BJ fibroblast viability, qHTS;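 also: cells exposed to compound for 40 hours at 37 °C before readout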
Summary of the method: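 Quantitative HTS: ATP depletion in BJ cells after 40 hr compound exposure in complete culture medium, detected with CellTiter-Glo; AC50 from standard Hill fits.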

[2] = Cell Viability - Jurkat (AID 426;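 active = dose-dependent loss of cell ATP signal giving a full or clear fitted curve, ranked by lower potency value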;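 also: cells exposed to compound for 40 hours at 37 °C before ATP read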); conditions: qHTS
Summary of the method: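 qHTS, 1536-well; Jurkat E6-1, 5000 cells/well, complete medium; cpd 40 hr, 37 °C; CellTiter-Glo 20 min RT; luminescence. AC50 by Hill fit.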

[3] = Cell Viability - Hek293 (AID 427;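 active = compounds whose dose-response curve shows a full or clear partial loss of cell viability, called from curve shape rather than a numeric limit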;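 also: cells exposed to compound for 40 hours at 37 °C before reading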); conditions: qHTS
Summary of the method: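 AC50 values derive from Hill-modelled concentration-response of ATP-based luminescence, normalized between DMSO-only and 100 uM tamoxifen controls. Cells were exposed in complete culture medium for 40 hr at 37 °C before detection.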

[4] = Cell Viability - HepG2 (AID 433); conditions: qHTS;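 also: cells exposed to compound for 40 hours; potency for ATP loss meaning cytotoxicity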
Summary of the method: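 HepG2 cells, 1500 per well, treated 40 hr at 37 °C in complete medium; viability from intracellular ATP by CellTiter-Glo luminescence. Normalized to DMSO and 100 uM tamoxifen; AC50 from Hill fit of qHTS concentration-response.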

[5] = Cell Viability - MRC5 (AID 434); conditions: MRC5 lung fibroblast viability, qHTS;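 also: cells exposed to compound for 40 hours at 37 °C; potency reflects cytotoxicity seen as loss of intracellular ATP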
Summary of the method: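 qHTS cytotoxicity in human lung fibroblast MRC5 cells; 40 hr treatment, 37 °C; cellular ATP by luciferase luminescence; DMSO = 0%, 100 uM tamoxifen = 100% inhibition; Hill-fit AC50.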

[6] = Cell Viability - SK-N-SH (AID 435); conditions: SK-N-SH neuroblastoma cell viability qHTS;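 also: compound exposure lasted 40 h at 37 °C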
Summary of the method: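 SK-N-SH neuroblastoma cells (1500/well) treated 40 h at 37 °C in complete medium; viability read as cellular ATP by CellTiter-Glo luminescence. Normalized to DMSO and 100 uM tamoxifen; AC50 from Hill fits of qHTS concentration-response.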

Measured: Potency
Potency is read from the fitted curve at half-maximal effect.

c1ccc2ccccc2c1
inactive: [1] > 92 µM | [2] > 92 µM | [3] > 92 µM | [4] > 92 µM | [5] > 92 µM | [6] > 92 µM

NC(N)=O
inactive: [1] > 92 µM | [2] > 92 µM | [3] > 92 µM | [4] > 92 µM | [5] > 92 µM | [6] > 92 µM

Cc1ncc[nH]1
inactive: [1] > 92 µM | [2] > 92 µM | [3] > 92 µM | [4] > 92 µM | [5] > 92 µM | [6] > 92 µM

C=C1C(CCl)(CCl)C2(Cl)C(Cl)C(Cl)C1(Cl)C2(Cl)Cl (centres undefined)
active: [2] 31 µM | [3] 48.2 µM | [6] 50 µM
inactive: [4] > 92 µM | [5] > 92 µM

CC1=CCC2CC1C2(C)C (centres undefined)
inactive: [1] > 92 µM | [2] > 92 µM | [3] > 92 µM | [4] > 92 µM | [5] > 92 µM | [6] > 92 µM

Cc1ccc(S(=O)(=O)O)cc1C
inactive: [1] > 92 µM | [2] > 92 µM | [3] > 92 µM | [4] > 92 µM | [5] > 92 µM | [6] > 92 µM

CCOC(C)OCC
inactive: [1] > 92 µM | [2] > 92 µM | [3] > 92 µM | [4] > 92 µM | [5] > 92 µM | [6] > 92 µM

[O-][N+](=Nc1ccccc1)c1ccccc1
inactive: [1] > 92 µM | [2] > 92 µM | [3] > 92 µM | [4] > 92 µM | [5] > 92 µM | [6] > 92 µM

OCC(O)CO
inactive: [1] > 92 µM | [2] > 92 µM | [3] > 92 µM | [4] > 92 µM | [5] > 92 µM | [6] > 92 µM

Oc1cccc(O)c1O
inactive: [4] > 92 µM | [5] > 92 µM

Nc1nccs1
inactive: [1] > 92 µM | [2] > 92 µM | [3] > 92 µM | [4] > 92 µM | [5] > 92 µM | [6] > 92 µM

CO
inactive: [1] > 92 µM | [2] > 92 µM | [3] > 92 µM | [4] > 92 µM | [5] > 92 µM | [6] > 92 µM

CC[C@H]1OC(=O)[C@H](C)[C@@H](O[C@H]2C[C@@](C)(OC)[C@@H](O)[C@H](C)O2)[C@H](C)[C@@H](O[C@@H]2O[C@H](C)C[C@H](N(C)C)[C@H]2O)[C@](C)(O)C[C@@H](C)CN(C)[C@H](C)[C@@H](O)[C@]1(C)O
inactive: [1] > 92 µM | [3] > 92 µM | [4] > 92 µM | [5] > 92 µM

OC[C@H]1O[C@@H]2O[C@H]3[C@H](O)[C@@H](O)[C@@H](O[C@H]4[C@H](O)[C@@H](O)[C@@H](O[C@H]5[C@H](O)[C@@H](O)[C@@H](O[C@H]6[C@H](O)[C@@H](O)[C@@H](O[C@H]7[C@H](O)[C@@H](O)[C@@H](O[C@H]1[C@H](O)[C@H]2O)O[C@@H]7CO)O[C@@H]6CO)O[C@@H]5CO)O[C@@H]4CO)O[C@@H]3CO
inactive: [1] > 92 µM | [2] > 92 µM | [3] > 92 µM | [4] > 92 µM | [5] > 92 µM | [6] > 92 µM

CCCCC
inactive: [1] > 92 µM | [2] > 92 µM | [3] > 92 µM | [4] > 92 µM | [5] > 92 µM | [6] > 92 µM

CCCCO
inactive: [1] > 92 µM | [2] > 92 µM | [3] > 92 µM | [4] > 92 µM | [5] > 92 µM | [6] > 92 µM

From PubChem BioAssay (NCATS)
